A short description of test [1]: E. coli DRC41 culture turbidity changes, primary screen, E. coli filamentation inducer project, strain DRC41, OD650, 48 h (AID 1152).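 Also: E. coli MC1000 strain DRC41 lacking acrAB efflux pump and sulA.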 To be noted: E. coli DRC41 (acrAB sulA), higher = more signal, called active from +8 up or from −8 down.
The nature of test [2]: small-molecule binders of probe aLefty1, primary screen, biochemical, small-molecule microarray, 635/667 nm fluorescence (AID 1153).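 Also: score merges spot fluorescence with signal-to-noise ratio from the scanned slide images.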 The following applies: higher = more signal.
A short description of test [3]: PSAC antagonists in infected red cells, primary screen, cell-based, P. falciparum Indochina, OD700, 1 h (AID 1154). The following applies: P. falciparum Indochina infected RBC osmotic lysis, higher = more signal, called active from +8 up or from −8 down.
Test [4] is described as follows: PSAC antagonists in infected red cells, primary screen, cell-based, P. falciparum Indochina, OD700, 2 h (AID 1155).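 Also: lysis reports solute entry through the parasite surface anion channel PSAC; channel blockers reduce lysis of infected cells.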 The following applies: P. falciparum Indochina infected erythrocytes, osmotic lysis OD700; higher = more signal, called active from +8 up or from −8 down.
Test [5] can be described thus: osmotic lysis modulators in infected erythrocytes, primary screen, PSAC antagonist project, cell-based, P. falciparum Indochina, OD700, 3 h (AID 1156). To be noted: higher = more signal, called active from +8 up or from −8 down.
Test [6] can be described thus: PSAC antagonists in infected red cells, primary screen, cell-based, P. falciparum Indochina, OD700, 18 h (AID 1157). The following applies: P. falciparum Indochina infected erythrocytes, osmotic lysis OD700, 18 h; higher = more signal, called active from +8 up or from −8 down.
Test [7] in a line: modulators of S6 phosphorylation in cells, primary screen, cell-based, A549, cytoblot, luminescence, serum-stimulated (AID 1158).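 Also: serum-stimulated A549 lung adenocarcinoma cells; signal is phosphorylated S6 detected by cytoblot immunostaining with HRP secondary.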 The following applies: A549 phospho-S6 cytoblot, 5 h, higher = more signal.
Test [8] addresses NADPH oxidase 2 (Homo sapiens) (UniProt P04839). Description: NOX2-dependent H2O2 signal modulators, primary screen, NOX inhibitor project, cell-based, HEK293-NOX2, PMA-stimulated, Amplex Red fluorescence (AID 1159). Also: test concentration not given here. The following applies: 45 min, higher = more signal, called active from +8 up or from −8 down.
Test [9] deals with NADPH oxidase 4 (Homo sapiens) (UniProt Q9NPH5). The test is described as follows: NOX4-dependent H2O2 signal modulators, primary screen, NOX inhibitor project, cell-based, HEK293-NOX4, tetracycline-induced, Amplex Red fluorescence (AID 1160). To be noted: 45 min, higher = more signal, called active from +8 up or from −8 down.
Test [10] has as its target NADPH oxidase 5 (Homo sapiens) (UniProt Q96PH1). The test is described as follows: NOX5-dependent H2O2 signal modulators, primary screen, NOX inhibitor project, cell-based, HEK293-NOX5, Amplex Red fluorescence (AID 1161). To be noted: HEK293-NOX5, ionomycin, 45 min, higher = more signal.

Molecules are shown by their SMILES. Activity calls are given as the source filed them.

Sequence of NADPH oxidase 4 (Homo sapiens) (Q9NPH5 whole entry, looked up): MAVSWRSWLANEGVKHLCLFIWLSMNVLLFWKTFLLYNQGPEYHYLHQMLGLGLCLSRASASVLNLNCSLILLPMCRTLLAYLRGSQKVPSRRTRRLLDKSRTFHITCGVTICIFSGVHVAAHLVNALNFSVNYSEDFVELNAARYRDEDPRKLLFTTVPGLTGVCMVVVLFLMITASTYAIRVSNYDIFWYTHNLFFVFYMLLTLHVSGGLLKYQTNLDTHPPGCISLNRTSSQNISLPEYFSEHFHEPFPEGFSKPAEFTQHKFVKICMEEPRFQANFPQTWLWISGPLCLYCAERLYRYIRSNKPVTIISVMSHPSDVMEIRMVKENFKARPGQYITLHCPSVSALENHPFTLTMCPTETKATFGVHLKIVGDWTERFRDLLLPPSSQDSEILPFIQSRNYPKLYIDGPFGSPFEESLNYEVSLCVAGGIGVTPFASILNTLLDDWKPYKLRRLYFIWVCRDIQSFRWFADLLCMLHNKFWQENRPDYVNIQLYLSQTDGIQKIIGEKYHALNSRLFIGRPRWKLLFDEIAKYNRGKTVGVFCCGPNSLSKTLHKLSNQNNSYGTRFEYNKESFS
Sequence of NADPH oxidase 2 (Homo sapiens) (P04839 whole entry, looked up): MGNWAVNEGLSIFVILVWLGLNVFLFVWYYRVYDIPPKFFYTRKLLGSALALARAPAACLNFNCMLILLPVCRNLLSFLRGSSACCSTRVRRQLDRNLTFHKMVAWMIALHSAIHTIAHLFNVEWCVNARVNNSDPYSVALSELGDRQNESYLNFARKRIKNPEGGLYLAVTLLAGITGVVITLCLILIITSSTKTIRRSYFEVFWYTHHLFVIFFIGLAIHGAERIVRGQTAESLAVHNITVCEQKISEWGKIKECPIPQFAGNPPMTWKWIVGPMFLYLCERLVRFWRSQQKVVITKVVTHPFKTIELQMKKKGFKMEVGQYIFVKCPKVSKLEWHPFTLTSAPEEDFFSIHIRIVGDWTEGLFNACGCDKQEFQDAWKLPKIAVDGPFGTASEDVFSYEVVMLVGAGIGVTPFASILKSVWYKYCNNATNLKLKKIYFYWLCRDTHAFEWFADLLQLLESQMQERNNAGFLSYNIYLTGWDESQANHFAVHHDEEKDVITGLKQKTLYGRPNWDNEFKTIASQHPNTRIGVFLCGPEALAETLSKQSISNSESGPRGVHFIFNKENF
Sequence of NADPH oxidase 5 (Homo sapiens) (Q96PH1 whole entry, looked up): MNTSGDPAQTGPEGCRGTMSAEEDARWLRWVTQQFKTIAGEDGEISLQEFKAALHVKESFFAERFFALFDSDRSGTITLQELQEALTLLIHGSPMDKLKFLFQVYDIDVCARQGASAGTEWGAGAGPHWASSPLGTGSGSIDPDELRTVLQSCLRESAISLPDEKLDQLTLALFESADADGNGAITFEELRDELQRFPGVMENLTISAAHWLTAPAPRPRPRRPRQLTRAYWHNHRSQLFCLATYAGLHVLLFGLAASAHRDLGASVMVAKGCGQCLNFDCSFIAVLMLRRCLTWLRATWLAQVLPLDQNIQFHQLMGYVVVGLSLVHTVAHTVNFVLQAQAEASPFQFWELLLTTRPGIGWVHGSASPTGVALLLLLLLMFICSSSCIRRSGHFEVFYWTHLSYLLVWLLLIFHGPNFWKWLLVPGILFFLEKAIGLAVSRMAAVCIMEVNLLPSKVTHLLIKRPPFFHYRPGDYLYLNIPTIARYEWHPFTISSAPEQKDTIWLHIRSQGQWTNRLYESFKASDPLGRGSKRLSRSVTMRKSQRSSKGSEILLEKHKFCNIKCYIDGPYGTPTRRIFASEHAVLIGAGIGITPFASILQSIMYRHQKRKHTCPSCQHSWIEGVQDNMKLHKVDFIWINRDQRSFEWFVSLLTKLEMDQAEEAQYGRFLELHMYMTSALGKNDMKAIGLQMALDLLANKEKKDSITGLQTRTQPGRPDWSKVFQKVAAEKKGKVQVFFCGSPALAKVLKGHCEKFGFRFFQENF

For the compound `CO[C@H]1COC(=O)[C@@H](C)NC(=O)CC=C[C@@H](C)[C@H](OC)COC(=O)CC=C[C@@H]1C`, the z-score in test [1] was 0.394 (inactive); in test [3], 1.08 (inactive); in test [4], -0.211 (inactive); in test [5] it was 0.237 (inactive); in test [6], -1.58 (inactive); in test [7], 0.722. Moreover, the values for the z-score in test [8], in [9] and in test [10] were 0.714 (inactive), 0.981 (inactive) and 0.539, respectively. Besides, in test [2], the composite z-score amounted to 0.0455.
In the case of `COC(=O)C(CC#Cc1ccc2c(c1)[C@]1(C(=O)N2)[C@H](C(=O)N2CCCCCCC2)[C@H]2C(=O)O[C@H](c3ccccc3)[C@H](c3ccccc3)N2[C@@H]1c1ccc(O)cc1)C(=O)OC`, the z-score in test [1] is 0.752 (inactive); in [3], 0.561 (inactive); in [4] it was -0.312 (inactive); in [5] it was -0.221 (inactive); in test [6] it was -1.18 (inactive); in test [7] it was 1.28. Besides, the z-score in [8] is 0.455 (inactive); in test [9], 0.264 (inactive); in test [10], 0.147. In test [2], this compound had a composite z-score of 0.297.
For the compound `CO[C@@H]1COC(=O)[C@H](C)NC(=O)CC=C[C@@H](C)[C@H](NS(=O)(=O)c2ccc(C)cc2)COC(=O)CC=C[C@@H]1C`, the z-score in test [1] is 0.117 (inactive); in test [3], -0.697 (inactive); in test [4], -0.207 (inactive); in [5], 0.0724 (inactive); in test [6], -0.0387 (inactive); in [7] it was 0.225. Besides, the results for the z-score in [8], in test [9] and in test [10] were 0.564 (inactive), 0.661 (inactive) and 0.661, respectively. The same compound came in with a composite z-score in [2] of -0.15.
As for `Cc1ccc(S[C@]2(C(=O)O)CC(=O)N(Cc3ccccc3)[C@@H]2c2ccc(CO)cc2)cc1`, the z-score was 2.89 (inactive) in test [1]; 2.85 (inactive) in test [3]; -0.263 (inactive) in test [4]; 1.09 (inactive) in [5]; -0.707 (inactive) in test [6]; 0.462 in [7]. In addition, the z-score in [8] is -0.198 (inactive); in test [9] it was -0.197 (inactive); in [10], 1.6. The compound also gave a composite z-score in test [2] of 0.0215.
Take `CCC#CCN(Cc1ccccc1Br)[C@H](/C=C/c1ccccc1)[C@@H](O)Cc1ccccc1`: the z-score was 0.625 (inactive) in test [1]; 1.79 (inactive) in test [3]; 1.15 (inactive) in test [4]; -0.696 (inactive) in test [5]; 0.475 (inactive) in [6]; -0.218 in test [7]. Moreover, the values for the z-score in test [8], in test [9] and in [10] were -0.267 (inactive), 0.0785 (inactive) and -0.41, respectively. The same compound gave a composite z-score in test [2] of -0.0035.
Turning to `CO[C@@H]1COC(=O)CC=C[C@H](C)COC(=O)[C@H](Cc2ccccc2)NC(=O)CC=C[C@H]1C`, the z-score in test [1] was 0.106 (inactive); in test [3] it was -0.0544 (inactive); in [4], -0.866 (inactive); in test [5], -0.295 (inactive); in [6], -1.49 (inactive); in test [7] it was 0.681. The figures for the z-score in test [8], in test [9] and in [10] were -0.486 (inactive), 0.845 (inactive) and 0.528, respectively. The compound further showed a composite z-score in test [2] of -0.358.
In the case of `Cc1ccc(N2C(=O)c3ccccc3[C@@H](C(=O)NCc3ccccc3)[C@@H]2c2ccc(CO)cc2)nc1`, the z-score in [1] is 1.85 (inactive); in [3] it was 2.1 (inactive); in [4], -0.349 (inactive); in test [5], -0.199 (inactive); in [6], -0.509 (inactive); in test [7], -1.72. Moreover, the z-score in test [8] was -0.109 (inactive); in test [9], 1.03 (inactive); in test [10] it was 0.298. The compound further registered a composite z-score in test [2] of 0.26.
On to `COCCCNC(=O)[C@@H]1c2ccccc2C(=O)N(CC23CC4CC(CC(C4)C2)C3)[C@H]1c1ccc(CO)cc1`, for which the z-score in test [1] is -0.162 (inactive); in [3], 4.59 (inactive); in [4], -0.14 (inactive); in test [5], 3.38 (inactive); in test [6], -0.877 (inactive); in test [7], 2.61. For the same compound, the z-score in test [8] is -1.24 (inactive); in test [9] it was -2.34 (inactive); in test [10], -4.2. Besides, in test [2], the composite z-score was 0.276.
Take `O=C1O[C@@H](c2ccccc2)[C@@H](c2ccccc2)N2[C@@H](c3ccc(OCCO)cc3)[C@]3(C(=O)Nc4ccc(C#CCCO)cc43)[C@@H](C(=O)N3CCN(c4ncccn4)CC3)[C@H]12`: the z-score is 0.533 (inactive) in [1]; 3.54 (inactive) in test [3]; 1.71 (inactive) in test [4]; -1.56 (inactive) in test [5]; 0.664 (inactive) in test [6]; -0.436 in test [7]. Also, the z-score in test [8] is 2 (inactive); in test [9], 0.677 (inactive); in test [10], 0.589. This compound registered a composite z-score in [2] of 0.242.
As to `COc1ccc(C(O)C2C=CC3C(=O)N(C)C(=O)C3N2N2CCCCC2)cc1OCc1ccccc1` (stereo not given), the z-score in test [1] was -1.54 (inactive); in [3] it was 2.29 (inactive); in test [4], 1.53 (inactive); in [5], 0.42 (inactive); in test [6], 1.27 (inactive); in [7], -1.16. Moreover, the z-score was 0.0637 (inactive) in [8], -1.56 (inactive) in [9] and 1.31 in [10]. The compound also gave a composite z-score in test [2] of 0.11.
In the case of `COc1cc2c(cc1OC)CN(C(=O)[C@H]1[C@@H]3C(=O)O[C@@H](c4ccccc4)[C@@H](c4ccccc4)N3[C@@H](c3ccccc3OCCO)[C@]13C(=O)Nc1ccc(C#CC4(O)CCCCCC4)cc13)CC2`, the z-score in test [1] was 2.29 (inactive); in test [3], 3.02 (inactive); in test [4] it was 2.11 (inactive); in test [5], 3.25 (inactive); in test [6], 1.89 (inactive); in test [7], 0.389. Further, the z-score is 1.07 (inactive) in [8], 1.65 (inactive) in [9] and 1.43 in test [10]. Further, the composite z-score in [2] worked out at 0.0686.
Turning to `COc1cc(CO)cc(I)c1O[C@H]1C=C(C(=O)NCCO)C[C@@H](NCCc2c[nH]c3ccccc23)[C@@H]1O`, the z-score is 0.878 (inactive) in [1]; 11.3 (active) in [3]; 0.928 (inactive) in test [4]; 1.22 (inactive) in test [5]; -0.869 (inactive) in test [6]; 2.21 in [7]. Moreover, the z-score in [8] is -0.912 (inactive); in [9], -1.4 (inactive); in [10] it was -0.447. The same compound had a composite z-score in [2] of 0.335.
In the case of `Cc1ccc(S(=O)(=O)N2[C@@H](c3ccccc3)C(C(=O)O)=CC[C@H]2c2ccccc2)cc1`, the z-score in [1] was -1.57 (inactive); in test [3], 0.432 (inactive); in test [4], 0.798 (inactive); in test [5], 0.605 (inactive); in test [6], 0.83 (inactive); in [7], -0.259. For the same compound, the z-score is -0.127 (inactive) in test [8], -0.375 (inactive) in test [9] and -2.32 in test [10]. In [2], this compound returned a composite z-score of -0.0501.

The values are drawn from PubChem BioAssay.
